High-throughput results as filed in PubChem BioAssay.
NPC1 prom act: activators of NPC1 promoter. Huh7 NPC1 promoter luciferase reporter, 24 h. Potency, µM (series often up to 9.22 µM), for inactives: top-dose activation, usual class: activators. 2.4% of 320,000 active; note: % of control where 0% means no effect; nearly all actives have a fitted effect of over 60% in size
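Huh7 reporter cells (NPC1 promoter driving luciferase) are dosed with compound for 24 h at 37 °C, 5% CO2; luciferase detection reagent is then added and luminescence measured after 10 min at ambient temperature.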
SMN2 splice up: SMN2 splice variant enhancement | Potency, µM (doses to about 46.1 µM), for the others: top-dose activity change, positive = activation, most hits filed as activators | HEK293 SMN2-luciferase splicing reporter, luminescence, 30-36 h | 2.8% of 210,000 active | AID 1458; note: % of control where 0% means no effect; nearly all actives have a fitted effect of over 55% in size
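HEK293 cells carry an SMN2 minigene-luciferase reporter in which exon 7 inclusion puts luciferase in frame. Cells were seeded at 2000 cells/well, attached for 10-12 hours, then exposed to compounds for 30-36 hours at 37C before ONE-Glo luminescence.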
ELG1 DNA repair: inhibitors of ELG1-dependent DNA repair in HEK293T cells; Potency, µM (highest dose often 46.1 µM), inactives show at the highest dose activity change, negative = inhibition, hits mostly inhibitors; HEK293T ELG1-luciferase reporter, luminescence, 16 h; DNA damage induced by 5-fluorouridine; AID 504467; 2.3% of 330,000 active; note: % is set by controls: 0 for no effect and ±100 for the full control effect; nearly all actives have a fitted effect of over 55% in size
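Reporter activity after DNA damage by 5-fluorouridine is monitored. Compound-treated cells incubate 16 hr at 37 °C, then ONE-Glo is added for 30 min before luminescence reading.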
Rab9 prom act: activators of Rab9 promoter. Huh7 Rab9 promoter-luciferase reporter, luminescence, 24 h. Potency, µM (top dose mostly 9.22 µM), for inactives: top-dose activation, negative = inhibition, hits mostly activators. 2.8% of 320,000 active. AID 485297; note: % of control where 0% means no effect; nearly all actives have a fitted effect of over 60% in size
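Promoter activation is measured as luciferase luminescence in Huh7 cells stably transfected with a Rab9 promoter–luciferase construct, following 24 h compound exposure at 37 °C and 10 min reagent incubation at ambient temperature.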
FLuc counter: inhibits or activates purified firefly luciferase, miR-21 counter-screen | P08659 | purified FLuc, Km substrates, luminescence inhibition | Potency, µM (highest dose often 57.5 µM), for the others: at the highest dose activity change, negative = inhibition, actives largely listed as inhibitors | 6.9% of 360,000 active | AID 588342;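 note: plate controls were vehicle for no effect and reference inhibitor for full effect; nearly all actives have a fitted effect of over 55% in size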
Target sequence (P08659 whole entry, looked up): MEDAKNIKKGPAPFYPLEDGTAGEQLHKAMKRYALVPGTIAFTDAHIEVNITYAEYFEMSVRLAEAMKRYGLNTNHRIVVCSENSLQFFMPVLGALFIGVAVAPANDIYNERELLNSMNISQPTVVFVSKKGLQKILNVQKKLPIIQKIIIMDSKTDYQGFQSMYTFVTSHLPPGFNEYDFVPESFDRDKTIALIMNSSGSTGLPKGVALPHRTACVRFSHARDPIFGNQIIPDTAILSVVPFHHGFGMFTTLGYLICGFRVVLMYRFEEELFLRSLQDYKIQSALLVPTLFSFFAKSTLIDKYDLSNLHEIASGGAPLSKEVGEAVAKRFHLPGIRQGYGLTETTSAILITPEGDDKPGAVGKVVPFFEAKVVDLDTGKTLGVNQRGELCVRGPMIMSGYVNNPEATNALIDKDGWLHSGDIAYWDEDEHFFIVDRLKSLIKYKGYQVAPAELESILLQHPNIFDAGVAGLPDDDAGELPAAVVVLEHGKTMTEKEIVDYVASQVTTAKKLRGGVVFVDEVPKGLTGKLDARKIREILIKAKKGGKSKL
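Purified P. pyralis luciferase (10nM final) with 10uM D-luciferin and 10uM ATP (Km levels) in 50mM Tris acetate pH 7.5, 10mM Mg acetate, 0.01% Tween-20, 0.05% BSA; qHTS 6-point titration, ~60 µM downward; luminescence read.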
ELG1 genotox: genotoxicity induction in ELG1-luciferase HEK293T cells | HEK293T ELG1-luciferase reporter, luminescence, 16 h | Potency, µM (series often up to 46 µM), for inactives: at the highest dose activity change, positive = activation, actives largely listed as activators | 1.3% of 330,000 active | AID 504466; note: % of control where 0% means no effect; nearly all actives have a fitted effect of over 60% in size
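Genotoxic stress is detected as increased luminescence from luciferase-tagged ELG1 in HEK293T cells, measured with ONE-Glo after a 16 hr treatment at 37 °C.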
The depositor's hits bear a star; ? = inconclusive; . = no result shown. Compounds with a hit are over-represented: about 9.3% of the library has one in this group of screens. Calls come from the whole dose curve; as a rule, active = well fitted curve in the direction sought with a large enough effect; inconclusive = small, poorly fitted or top-dose-only effect, or another doubt; inactive = no such curve, though single readings can be large; an effect the other way counts as inactive or inconclusive. Potency is the fitted concentration of half-maximal effect.

SMILES	NPC1 prom act	SMN2 splice up	ELG1 DNA repair	Rab9 prom act	FLuc counter	ELG1 genotox
Cc1ccccc1-c1noc(C2CCCCC2)n1	-0.5%	-5.8%	?	8.9%	16.9µM*	12.5%
COC(c1ccccc1)c1nnc(CCC(=O)N(C)CCOc2ccccc2)o1 (centres undefined)	17.3%	12.1%	?	27.9%	26.9µM*	?
C=CCn1c(CCCOc2ccc(Cl)cc2Cl)nnc1SCC(=O)Nc1nccs1	0.0%	-1.9%	-10.1%	7.3%	13.5µM*	-2.9%
O=c1oc2ccccc2cc1-c1nc(-c2ccccc2)no1	0.447µM*	11.2µM*	?	1.12µM*	0.536µM*	?
COc1ccc(Nc2cc(C(=O)NCc3cccnc3)c3ccccc3n2)c(OC)c1	0.8%	-8.4%	-16.3%	-9.1%	10.7µM*	-5.5%
O=C(O)CC1(CC(=O)Nc2cc(C(F)(F)F)cc(C(F)(F)F)c2)CCCCC1	-4.2%	.	?	-4.9%	-4.4%	-6.0%
O=C(c1ccco1)N1CCN(C(=O)c2ccc(-c3ccccc3Cl)o2)CC1	?	.	?	2.82µM*	9.53µM*	13.6%
CCOC(=O)Cc1csc(NC(=O)c2ccc3ncsc3c2)n1	-22.7%	.	?	23.7%	15.1µM*	3.0%
Cn1c(SCC(=O)NC2CCCC2)nc2c(c1=O)SCC2	0.8%	.	0.0%	2.4%	-0.1%	0.2%
O=C(CCC(=O)N1CCOc2ccccc21)Nc1ccccc1Cl	1.6%	.	0.9%	1.1%	1.4%	-9.8%
O=C(NC1CCCC1)C(c1ccccc1)N(C(=O)c1csnn1)C1CCCC1 (centres undefined)	0.3%	.	2.7%	0.8%	-0.1%	-0.1%
COc1ccc(NC(=O)c2ccc(COc3ccccc3)o2)cc1	-1.8%	-22.2%	?	-0.7%	23.9µM*	-0.5%
O=C1N=c2ccccc2=C1c1sc(Nc2ccc(O)cc2)nc1O	1.2%	8.7%	?	-0.5%	?	-12.7%
O=C(c1cc(-c2cccs2)nc2ccccc12)N1CCN(c2ccccc2)CC1	-8.5%	-16.8%	?	-1.2%	10.7µM*	-13.3%
CN(C)c1ccc(NC(=O)/C=C/c2c(Cl)cccc2Cl)cc1	11.4%	?	?	24.7%	8.49µM*	5.1%
CCN(CC)c1ccc(NC(=O)c2sc3ccccc3c2Cl)cc1	.	-7.5%	.	.	?	.
Cc1ccc(/C=C/c2nc3ccccc3n2S(=O)(=O)c2ccc(Br)cc2)cc1	.	.	.	.	0.757µM*	.
CCN(CC)CCNC(=O)/C(=C/c1cn(CC)c2ccccc12)NC(=O)c1cc(OC)c(OC)c(OC)c1	-1.2%	-9.0%	13.3%	0.7%	-3.3%	5.8%
COc1ccc(OC2C(=O)N(c3ccc(C)c(C)c3)C2c2ccc(OC)c(OC)c2)cc1 (centres undefined)	-3.2%	-38.0%	?	0.6%	1.5%	-5.9%
O=C(OCc1nnc(-c2ccc(Cl)cc2)o1)C12CC3CC(CC(O)(C3)C1)C2	2.82µM*	11.7%	?	2.24µM*	5.36µM*	?
CCOC(=O)Cc1csc(NC(=O)COc2ccc(C)c(C)c2)n1	16.3%	.	?	29.8%	?	?
COc1cc(OC)cc(C(=O)Nc2ccc(Cn3ccnc3)cc2)c1	4.8%	.	?	6.4%	?	?
CN(C)c1ccc(/C=C2/C=C(c3ccc4c(c3)CCCC4)OC2=O)cc1	-5.1%	.	6.4%	-3.7%	-18.5%	-0.3%
COc1cccc(-c2cc(C(=O)NCC3CCCO3)c3ccccc3n2)c1 (centres undefined)	-1.9%	-5.8%	?	-1.8%	26.9µM*	-1.9%
N#C/C(=C\c1ccc(-c2cc(Cl)ccc2Cl)o1)C(=O)Nc1ccccc1C(=O)O	.	-1.1%	.	.	4.26µM*	.
SMILES	NPC1 prom act	SMN2 splice up	ELG1 DNA repair	Rab9 prom act	FLuc counter	ELG1 genotox
O=C(NC12CC3CC(CC(C3)C1)C2)N1CCN(C(=O)C2CCCO2)CC1 (centres undefined)	-1.6%	24.3%	?	-0.3%	3.4%	10.1%
O=C(Nc1nnc(Cc2ccccc2)s1)c1cccs1	?	12.1%	?	1.78µM*	?	?
Cn1ncc(Br)c1C(=O)N1CCN(C(=O)c2ccco2)CC1	-1.7%	6.6%	-1.6%	1.7%	-1.5%	2.0%
COc1cc(C(=O)Nc2cccc(NC(=O)c3cccs3)c2)cc(OC)c1OC	-6.7%	.	8.2µM*	-2.1%	23.9µM*	-3.2%
O=C(Nc1ccc(SC(F)F)cc1)c1ccc(F)cc1	2.24µM*	11.2µM*	?	1.26µM*	8.49µM*	?
O=C(/C=N/NC(=O)c1ccccc1Br)c1ccccc1	6.5%	7.3%	?	19.8%	9.53µM*	6.1%
Cc1cccc(C)c1NC(=O)CN1CCN(C(=O)CNC(=O)c2ccc(N3CCCC3=O)cc2)CC1	-2.9%	.	4.9%	-2.6%	-0.7%	1.0%
FCCCOc1ccc(-c2nccc(-c3ccc(Br)cc3)n2)cc1	-0.7%	-12.4%	2.1%	-4.3%	-2.2%	-0.4%
Cc1c(Cl)cccc1NC(=O)CSc1ncc(S(=O)(=O)c2ccc(C(C)C)cc2)c(=O)[nH]1	.	-4.6%	.	.	7.57µM*	.
Cc1nn(-c2cccc(Cl)c2)c(Cl)c1/C=N/NC(=O)c1cccs1	4.0%	.	24.7%	17.5%	-0.4%	?
CCn1c(CCNC(=O)c2cccs2)n[nH]c1=S	0.4%	6.1%	13.8%	-1.9%	-11.5%	2.3%
CSc1ccccc1NC(=O)CO/N=C(\C)c1cc2ccccc2o1	-2.0%	-60.8%	?	0.5%	?	17.3%
COc1ccccc1CN(C)CC(=O)NC(=O)NC1CCCCC1	-0.1%	.	-2.3%	-5.3%	1.2%	0.0%
Cc1ccc2[nH]c3c(NCc4ccccc4)ncnc3c2c1	11.3%	.	?	1.6%	23.9µM*	-1.2%
CCN(Cc1ccccc1)S(=O)(=O)c1ccc(S(=O)(=O)N(Cc2ccccn2)Cc2ccco2)cc1	1.8%	-21.9%	0.0%	-2.8%	-18.7%	-1.5%
CC1=C/C(=C\c2ccc3c(c2)OCO3)C(=O)S1	-5.8%	-8.5%	-14.8%	-0.6%	19µM*	-2.4%
Cn1cc(C(=O)N/N=C/c2ccc(Br)c([N+](=O)[O-])c2)c2ccccc21	-0.4%	.	?	-3.8%	0.3%	?
CCOC(=O)N1CCN(C(=O)c2oc3ccc(S(=O)(=O)N(CC)CC)cc3c2C)CC1	-7.9%	.	11.6µM*	-4.0%	-2.3%	-18.4%
COc1cc(/C=C/C(=O)c2ccc(C)cc2)ccc1OCC#N	-3.7%	-111.6%	?	-3.6%	16.9µM*	-12.7%
COc1ccc(OC)c(-c2cc(C(=O)Nc3c(C)nn(Cc4ccc(Cl)cc4)c3C)no2)c1	-8.2%	-19.8%	?	-8.1%	5.2%	-15.9%
COc1ccc(-c2noc(-c3ccc4c(c3)OCO4)n2)cc1	0.794µM*	8.91µM*	?	1.12µM*	0.953µM*	?
O=C1N=C(N2CCC(Cc3ccccc3)CC2)S/C1=C/c1cn[nH]c1-c1ccccc1	-4.1%	-9.8%	?	-1.5%	-1.0%	-12.0%
